Results on 15 molecules are retold here after PubChem BioAssay.

Activity calls are given as the source filed them.

Assay [1] can be described thus: compound effects on lung adenocarcinoma cell viability – A549, calcein-AM fluorescence, 48 h, basal, profiling panel (AID 1162). The conditions noted are these: higher = more signal.
Assay [2] is described as follows: compound effects on differentiated 3T3-L1 adipocyte viability – cell-based, 3T3-L1 adipocytes, calcein-AM fluorescence, 48 h, basal, profiling panel (AID 1163). The settings on record: 3T3-L1 adipocytes viability, higher = more signal.
Assay [3] can be described thus: compound effects on hepatocellular carcinoma cell viability – HepG2, calcein-AM fluorescence, 48 h, basal, profiling panel (AID 1164). The conditions noted are these: higher = more signal.
A short description of assay [4]: compound effects on multiple myeloma cell viability – MM1S, calcein-AM fluorescence, 48 h, basal, profiling panel (AID 1165). The conditions noted are these: higher = more signal.
Assay [5] is described as follows: calcein-AM signal in unstimulated myeloma cells – cell-based, calcein-AM fluorescence, 48 h, PK04 Diversity Set, profiling panel (AID 1166).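 Note: cells grown under basal conditions without added stimulus.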 The conditions noted are these: RPMI8226 myeloma viability, higher = more signal.
A short description of assay [6]: JC-1 mitochondrial signal, unstimulated HepG2 cells – cell-based, JC-1 fluorescence, 24 h, 100 nL compound, profiling panel (AID 1167). The settings on record: HepG2 mitochondrial potential, higher = more signal.
The nature of assay [7]: JC-1 mitochondrial signal, unstimulated adipocytes – cell-based, JC-1 fluorescence, 3T3-L1 adipocytes, 24 h, 100 nL compound, profiling panel (AID 1168). The settings on record: JC-1 mitochondrial fluorescence, higher = more signal, called active from +8 up or from −8 down.
Assay [8] is described as follows: JC-1 mitochondrial signal, unstimulated myeloma cells – cell-based, JC-1 fluorescence, RPMI8226, 24 h, 100 nL compound, profiling panel (AID 1169). The settings on record: JC-1 mitochondrial potential fluorescence, higher = more signal.
Assay [9] can be described thus: JC-1 mitochondrial signal, unstimulated MM1S myeloma – cell-based, JC-1 fluorescence, 24 h, 100 nL compound, profiling panel (AID 1170). The conditions noted are these: MM1S mitochondrial potential, higher = more signal.
Assay [10] can be described thus: resazurin metabolic signal in A549 cells – cell-based, resazurin fluorescence, 24 h, PK04 Diversity Set, profiling panel (AID 1171). The conditions noted are these: A549 viability, higher = more signal, called active from +8 up or from −8 down. In general terms: Resazurin is reduced to fluorescent resorufin, in cell work by metabolically active cells.
Note: test concentration not given here.

In the case of `O=C1C2C=CC(C(O)c3ccc(F)cc3)N(Nc3ccccc3F)C2C(=O)N1c1ccccc1` (stereo not given), the z-score in assay [1] was -1.39; in assay [2] it was -1.1; in [3] it was -1.47; in assay [4], -0.389; in [5] it was -0.233; in assay [6] it was -1.73. Also, the z-score in [7] is -1.08 (inactive); in assay [8] it was -0.143; in [9], 0.396; in assay [10], 0.0853 (inactive).
As for `CC1CC/C=C\[C@H]2OC34C=CCN(Cn5nnc6ccccc65)C(=O)[C@H]3N(C(CO)C(C)C)C(=O)[C@@H]4C2C(=O)O1` (stereo not given in full), the z-score in assay [1] was 0.101; in [2], 0.0716; in assay [3], 0.0778; in assay [4], 0.654; in assay [5], -0.872; in assay [6], -0.388. The z-score in assay [7] is -0.573 (inactive); in [8] it was -0.637; in assay [9], -0.454; in assay [10], 0.238 (inactive).
Turning to `C[N+](C)(C)CCCCNC(=O)[C@H]1C[C@H]2C(=O)N[C@@H](Cc3ccccc3)C(=O)N2[C@H]1c1ccc(O)cc1`, the z-score was -0.111 in [1]; -0.649 in [2]; 0.0005 in [3]; 0.27 in assay [4]; -0.546 in assay [5]; 0.169 in [6]. Besides, the z-score in [7] was -0.333 (inactive); in assay [8] it was -0.831; in [9], -1.13; in assay [10] it was -0.486 (inactive).
With `COc1ccc(NN2C(C(O)c3ccc([N+](=O)[O-])cc3)C=CC3C(=O)N(C4CCCCC4)C(=O)C32)cc1` (stereo not given), the z-score in [1] is 0.0649; in assay [2], -1.33; in assay [3] it was 0.52; in [4], 0.538; in assay [5], -0.465; in [6], -0.0181. For the same molecule, the z-score in [7] is 0.369 (inactive); in assay [8], 0.919; in assay [9] it was -1.71; in assay [10], 1.01 (inactive).
With `COC(=O)c1c(CC[C@@H](CO)NC(=O)N[C@@H](C)Cn2cc(C3(O)CCCCC3)nn2)oc(C(C)=O)c1C(=O)OC`, the z-score in assay [1] was 0.0154; in [2], 0.93; in assay [3] it was -0.0256; in assay [4], 0.0508; in assay [5] it was -1.82; in assay [6] it was -0.637. The z-score in assay [7] is 1.17 (inactive); in assay [8], -0.44; in assay [9], 0.414; in [10], -1.04 (inactive).
With `CCCCCN1CC=CC23O[C@@H]4/C=C\CCCOC(=O)C4[C@H]2C(=O)N(C(CO)C(C)C)[C@@H]3C1=O` (stereo not given in full), the z-score was -0.436 in [1]; 0.737 in assay [2]; -1.05 in [3]; 0.693 in assay [4]; 0.108 in assay [5]; -0.335 in assay [6]. The z-score in [7] is -0.0791 (inactive); in assay [8], 0.0204; in assay [9], -0.407; in [10], 0.534 (inactive).
With `COC(=O)C=C(CC(O)c1cccc(Cl)c1)OC` (stereo not given), the z-score was 0.409 in assay [1]; 0.0036 in [2]; 1.01 in assay [3]; 0.892 in [4]; -0.221 in assay [5]; 0.456 in assay [6]. The z-score in assay [7] is 0.705 (inactive); in assay [8] it was -0.738; in assay [9] it was -1.36; in assay [10], -0.34 (inactive).
Consider `Cc1ccc(S[C@]2(C(=O)NCCN3CCOCC3)CC(=O)N(Cc3ccccc3)[C@@H]2c2ccc(CO)cc2I)cc1`, for which the z-score in assay [1] is -0.242; in assay [2], 1.1; in assay [3] it was -0.705; in [4], -2.08; in assay [5] it was -2.5; in assay [6], 0.119. Further, the z-score in assay [7] was -0.688 (inactive); in [8] it was -0.383; in assay [9] it was -2.44; in assay [10], 0.394 (inactive).
Regarding `C=CCOC(=O)[C@H]1[C@@H]2C(=O)O[C@@H](c3ccccc3)[C@@H](c3ccccc3)N2[C@@H](c2ccc(OCCOC(=O)[C@H]3C[C@H]4C(=O)N5CCC[C@H]5C(=O)N4[C@H]3c3ccc(O)cc3)cc2)[C@]12C(=O)Nc1ccccc12`, the z-score in assay [1] is -0.45; in assay [2] it was 1.46; in assay [3], 0.226; in assay [4] it was -0.0596; in assay [5] it was -0.653; in assay [6], -1.37. The z-score in [7] was 1.22 (inactive); in assay [8], -0.515; in assay [9] it was -0.857; in assay [10], 0.315 (inactive).
On to `C=CCOC(=O)[C@@H]1[C@H]2C(=O)O[C@H](c3ccccc3)[C@H](c3ccccc3)N2[C@H](c2ccc(OCCOC(=O)[C@@H]3C[C@@H]4C(=O)N[C@@H](CCCC[N+](C)(C)C)C(=O)N4[C@@H]3c3cccc(OCCO)c3)cc2)[C@@]12C(=O)Nc1ccc(I)cc12`, for which the z-score in assay [1] was -0.477; in assay [2], 0.788; in assay [3], -0.776; in [4] it was -2.78; in [5] it was -2.03; in assay [6] it was -0.605. Besides, the z-score in [7] was 0.902 (inactive); in assay [8], -0.637; in [9], -1.22; in [10] it was 0.504 (inactive).
Regarding `COc1ccc(C(=O)Nc2cccc(CN3C(=O)[C@]4(O[C@H](CCO)[C@@H]([Si](C)(C)c5ccc(OC)cc5)[C@@H]4C)c4ccccc43)c2)cc1`, the z-score in assay [1] is -4.13; in assay [2] it was -0.564; in [3] it was -4.73; in assay [4], -2.78; in assay [5], -4.35; in assay [6], -2.23. Also, the z-score in assay [7] is -1.37 (inactive); in assay [8], -0.73; in assay [9] it was -1.96; in [10] it was -6.33 (inactive).
`COCC(=C=CC[C@@H](O)c1ccccc1OCCO)C[C@@H](O)c1cc(Cl)cc(Cl)c1O`: the z-score in [1] was 0.14; in assay [2], -0.407; in assay [3], 0.0467; in assay [4] it was -3.32; in assay [5], -3.44; in assay [6] it was -2.21. For the same molecule, the z-score in [7] was -1.69 (inactive); in assay [8], -0.881; in assay [9], -1.15; in assay [10] it was -0.106 (inactive).
In the case of `CN(C)C(=O)[C@@]1(Cc2ccccc2)N=C(c2ccc(OCCCO)cc2)O[C@H]1c1ccccc1N=[N+]=[N-]`, the z-score in assay [1] is -1.45; in assay [2], 1.22; in [3], -1.84; in [4], -2.53; in [5], -3.91; in [6] it was 1.48. In addition, the z-score in [7] is 1.17 (inactive); in [8] it was -0.981; in [9], -2.53; in assay [10], -1.63 (inactive).
On to `Cc1ccc(S[C@]2(C(=O)NC3CC3)CC(=O)N(C3Cc4ccccc4C3)[C@@H]2c2ccc(CO)cc2)cc1`, for which the z-score in [1] is 3.2; in assay [2] it was 0.785; in assay [3], 1.51; in assay [4] it was 0.498; in [5] it was 0.244; in assay [6], 2.78. Further, the z-score in assay [7] was 0.569 (inactive); in assay [8] it was 0.763; in [9] it was -0.0488; in [10], -1.23 (inactive).
As to `O=C1O[C@H](c2ccccc2)[C@H](c2ccccc2)N2[C@H]1[C@@H](C(=O)Nc1nc3ccccc3s1)[C@]1(C(=O)Nc3ccc(C#CCCO)cc31)[C@H]2c1ccc(OCCO)cc1`, the z-score in assay [1] was 0.233; in [2], 0.205; in assay [3] it was 1.03; in assay [4], -0.265; in [5] it was 0.743; in [6], -3.28. Further, the z-score in [7] was 0.491 (inactive); in assay [8] it was -0.995; in assay [9], -1.49; in assay [10], 0.441 (inactive).
